Among the data in PubChem BioAssay (NCI) are growth values, retold here.

Compounds without any hit were thinned out: in the full panel of roughly 83,000, 20% have a hit.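 Treatment: one concentration, 48 hours, 96-well format. Scoring: percent growth, with anything below 10 considered active.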 Values without a mark were called inactive. The source made the active and inactive calls.

The first assay has as its system UO-31 renal. Kind of assay: NCI-60 one-dose screen, 48 h (100 = growth as untreated, 0 = no growth, -100 = all killed). Conditions: 10 µM unless noted.
Turning to `O=C(c1ccc(Cl)cc1)C1[C@H](c2ccccc2Cl)[C@@H](c2ccccc2)NC12C(=O)Nc1ccc(Br)cc12` (stereo not given in full), the growth is -97.5% (active).

Consider `O=C(CSc1nnc(-c2ccc(-c3nc4ccc(Cl)cc4[nH]3)cc2)o1)Nc1ccc(Cl)cc1`, for which the growth was 30.9%. Take `N#Cc1c(NC(=O)N2CCOCC2)n(-c2ccc(OC(F)(F)F)cc2)c2cc(F)ccc12`: the growth is 104%. On to `O=C(N/N=C/c1ccc(Cl)o1)c1[nH]c2ccc(Br)cc2c1-c1ccccc1`, for which the growth was -34.5% (active). The same measure, in the same setting: under `CC1=C(C(=O)OCc2ccccc2)C(c2cccc3ccccc23)n2c(nc3ccccc32)N1` (stereo not given) stands 34.2%; under `CC1=NN(C2=NC(=O)C(CC(=O)Nc3ccccc3C(F)(F)F)S2)C(c2ccc(N(C)C)cc2)C1` (stereo not given), 41.6%; under `CN1C(=O)C2(C(C#N)=C(c3ccc(Cl)cc3)Nc3c2c(-c2ccccc2)nn3-c2ccccc2)c2ccccc21` (stereo not given), 71.7%. Still for that read-out and setting: under `O=[N+]([O-])c1cccc(-c2nnc3c(/C=C/c4ccc(F)cc4)nc4ccccc4n23)c1` stands 78.3%; under `COC(=O)c1cc(C(C)=O)n2c3ccccc3c3ccccc3c12`, 38%; under `CCCCCCCOc1ccc(S(=O)(=O)Nc2ccc(C)c(F)c2C(=O)O)cc1`, 75%. Still for that read-out and setting: the result for `COc1ccc2[nH]cc(-c3cc4nc(-c5cn(C)c6ncc(Br)cc56)cc(N)n4n3)c2c1` reads -69.1% (active); that for `COc1ccc2c(c1)N=c1c-2cc2c(O)[nH]c(=S)n2c1=O`, 47.8%. With `CC(C)C[C@H](NC(=O)[C@@H]1CCCCCCCCCCC(=O)N[C@@H](CC(=O)N2CCC[C@@H]2C2CCCC2)C(=O)N1)B(O)O`, the growth was -66.8% (active).

`O=C1NC(=S)/C(=C/c2cn(-c3ccccc3)nc2-c2ccccc2)S1`: the growth was 16.7%. `CN(C)C(=O)c1cc(-c2ccc3ncnc(N4CCc5cc(F)c(Cl)cc54)c3c2)cnc1N`: the growth was -10.3% (active). As for `N#C/C(=C/c1ccc(Cl)cc1)c1nnc(NC(=O)c2ccc(-n3c(=O)[nH]c4ccccc4c3=O)cc2)s1`, the growth is 77.8%. In the case of `COc1c(B(O)O)cc(F)cc1-c1nc2c(F)cc3[nH]ncc3c2c2c1CCCC2`, the growth was 3.57% (active). Consider `O=C(CSc1nc2sc3c(c2c(=O)n1-c1ccc(Cl)cc1)CCCC3)NNC(=O)c1ccc(Br)cc1`, for which the growth is 62.3%. With `CN(C)c1ccc(/C=C/c2n(Cc3ccc4ccccc4c3)c3ccccc3[n+]2Cc2ccc3ccccc3c2)cc1`, the growth is -91.9% (active). The same measure, in the same setting: under `COc1ccc2[nH]c(=O)cc(-n3ncc(C(=O)/C=C/c4cc(OC)c(OC)c(OC)c4)c3C)c2c1` stands -36.2% (active). For `COc1ccc(C(=O)C[n+]2cccc3c4ccccc4ccc32)cc1`, the growth was 56.5%. Same read-out and setting: under `CN1CCc2c(sc3ncnc(N/N=C/c4cccc(Cl)c4Cl)c23)C1` stands 42.6%. `COc1ccc2[nH]c(O)c(N=Nc3nc(-c4ccccc4)cs3)c2c1`: the growth is 4.1% (active).

In the case of `COc1ccc(N=Nc2c(N)nn3c(N)c(C#N)c(-c4ccc(F)cc4)nc23)cc1`, the growth is 50.6%.

For the compound `C=CCSc1nnc(-c2ccc(-c3nc4ccccc4[nH]3)cc2)o1`, the growth was 56.1%. On the same count and under the same terms, under `Cc1oc(-c2ccccc2)nc1CN[C@@H]1C[C@@H]2C[C@H]([C@H]1C)C2(C)C` stands 23.9%. Regarding `COc1ccc(NC2=C(I)C(=O)C(C)=C(C)C2=O)cc1`, the growth was 46.1%.

A further assay deals with TK-10 renal. The description is as above. As to conditions: 10 µM unless noted.
With `O=C(Nc1nc2ccccc2s1)Nc1ccccc1Cl`, the growth was 84.7%.

As for `Cc1ccc(C(=O)Nc2cc(-n3ccnc3C)cc(C(F)(F)F)c2)cc1C#Cc1cnc2cccnn12`, the growth was 11.6%. As to `O=C(c1ccc(O)cc1)C1[C@H](c2ccc(Cl)cc2)[C@@H](c2ccccc2)NC12C(=O)Nc1ccccc12` (stereo not given in full), the growth is 11.8%.

Turning to `COc1ccc(-c2nc3ccc(-c4nnc(SCC(=O)Nc5ccc(/C(C)=N\O)cc5)o4)cc3[nH]2)cc1`, the growth is 111%. Regarding `C[C@H]1[C@@H](CC(=O)N[C@@H](Cc2coc3ccccc23)B(O)O)O[C@@H]2OC3(C)CC[C@H]4[C@H](C)CC[C@@H]1[C@@]24O3`, the growth is 1.76% (active). On the same count and under the same terms, the result for `Cc1cc(C(NC(=O)C2CC3(CC(Nc4cccc5c4C(=O)N(C4CCC(=O)NC4=O)C5=O)C3)C2)c2ccc3c(c2)OC(F)(F)O3)c(O)c2ncccc12` (stereo not given) reads 36.1%; that for `NC(=O)c1ccc(-c2ccc3ncnc(N4CCc5cc(F)c(Cl)cc54)c3c2)cn1`, 28.2%. The same measure, in the same setting: the result for `CCN1C(=O)N(CC)C2NNC(Sc3c(C(=O)O)c4ccccc4n(CCC(C)C)c3=O)=NC21` (stereo not given) reads 62.1%; that for `COc1ccc2[nH]c(O)c(N=Nc3nc(-c4ccc(Cl)cc4)cs3)c2c1`, 7.57% (active).

`CC[C@]12C=CCN3CC[C@@]4(c5ccc(OC)cc5N(C)[C@H]4[C@@](O)(C(=O)OC)[C@@H]1OC(=O)CCCC[P+](c1ccc(F)cc1)(c1ccc(F)cc1)c1ccc(F)cc1)[C@@H]32`: the growth was 70.2%. On the same count and under the same terms, under `COc1cccc(/C=C/c2nc3ccccc3c(=O)n2CC(=O)Nc2ccccc2)c1` stands 11.7%; under `O=C(c1ccc(Cl)cc1)C1[C@H](c2ccccc2Cl)[C@@H](c2ccccc2)NC12C(=O)Nc1ccc(Br)cc12` (stereo not given in full), -2.31% (active).

`O=C(CSc1nnc(-c2ccc(-c3nc4ccc(Cl)cc4[nH]3)cc2)o1)Nc1ccc(Cl)cc1`: the growth is 73.7%. The same measure, in the same setting: the result for `N#Cc1c(NC(=O)N2CCOCC2)n(-c2ccc(OC(F)(F)F)cc2)c2cc(F)ccc12` reads 113%. In the case of `O=C(N/N=C/c1ccc(Cl)o1)c1[nH]c2ccc(Br)cc2c1-c1ccccc1`, the growth is -11.7% (active). As to `CC1=C(C(=O)OCc2ccccc2)C(c2cccc3ccccc23)n2c(nc3ccccc32)N1` (stereo not given), the growth was 66.6%. As for `CC1=NN(C2=NC(=O)C(CC(=O)Nc3ccccc3C(F)(F)F)S2)C(c2ccc(N(C)C)cc2)C1` (stereo not given), the growth is 71.5%. As for `CN1C(=O)C2(C(C#N)=C(c3ccc(Cl)cc3)Nc3c2c(-c2ccccc2)nn3-c2ccccc2)c2ccccc21` (stereo not given), the growth was 103%.

For the compound `O=[N+]([O-])c1cccc(-c2nnc3c(/C=C/c4ccc(F)cc4)nc4ccccc4n23)c1`, the growth is 121%. As to `COC(=O)c1cc(C(C)=O)n2c3ccccc3c3ccccc3c12`, the growth is 74.3%.

Take `CCCCCCCOc1ccc(S(=O)(=O)Nc2ccc(C)c(F)c2C(=O)O)cc1`: the growth is 96.2%. With `COc1ccc2[nH]cc(-c3cc4nc(-c5cn(C)c6ncc(Br)cc56)cc(N)n4n3)c2c1`, the growth was -42.5% (active). `COc1ccc2c(c1)N=c1c-2cc2c(O)[nH]c(=S)n2c1=O`: the growth is 73.5%. Consider `CC(C)C[C@H](NC(=O)[C@@H]1CCCCCCCCCCC(=O)N[C@@H](CC(=O)N2CCC[C@@H]2C2CCCC2)C(=O)N1)B(O)O`, for which the growth is 0.691% (active). Turning to `O=C1NC(=S)/C(=C/c2cn(-c3ccccc3)nc2-c2ccccc2)S1`, the growth is 34.3%. Regarding `CN(C)C(=O)c1cc(-c2ccc3ncnc(N4CCc5cc(F)c(Cl)cc54)c3c2)cnc1N`, the growth is -69.4% (active). As for `N#C/C(=C/c1ccc(Cl)cc1)c1nnc(NC(=O)c2ccc(-n3c(=O)[nH]c4ccccc4c3=O)cc2)s1`, the growth is 114%.

`COc1c(B(O)O)cc(F)cc1-c1nc2c(F)cc3[nH]ncc3c2c2c1CCCC2`: the growth was 21.3%.

`O=C(CSc1nc2sc3c(c2c(=O)n1-c1ccc(Cl)cc1)CCCC3)NNC(=O)c1ccc(Br)cc1`: the growth is 139%. On to `CN(C)c1ccc(/C=C/c2n(Cc3ccc4ccccc4c3)c3ccccc3[n+]2Cc2ccc3ccccc3c2)cc1`, for which the growth was -81.1% (active). The same measure, in the same setting: under `COc1ccc2[nH]c(=O)cc(-n3ncc(C(=O)/C=C/c4cc(OC)c(OC)c(OC)c4)c3C)c2c1` stands 40.9%; under `COc1ccc(C(=O)C[n+]2cccc3c4ccccc4ccc32)cc1`, 73.6%. As to `CN1CCc2c(sc3ncnc(N/N=C/c4cccc(Cl)c4Cl)c23)C1`, the growth is 72.7%. Take `COc1ccc2[nH]c(O)c(N=Nc3nc(-c4ccccc4)cs3)c2c1`: the growth was 25.5%. The same measure, in the same setting: under `COc1ccc(N=Nc2c(N)nn3c(N)c(C#N)c(-c4ccc(F)cc4)nc23)cc1` stands 66.7%. On the same count and under the same terms, under `C=CCSc1nnc(-c2ccc(-c3nc4ccccc4[nH]3)cc2)o1` stands 87.7%; under `Cc1oc(-c2ccccc2)nc1CN[C@@H]1C[C@@H]2C[C@H]([C@H]1C)C2(C)C`, 80.8%. For the compound `COc1ccc(NC2=C(I)C(=O)C(C)=C(C)C2=O)cc1`, the growth was 155%.
